# From PubChem
# Rows were chosen to be rich in hits. Some 19% of all compounds tested hit in one or more screens of this group.
# HT1080 IDH1KD tx: toxicity to HT-1080 IDH1 knockdown cells (counter line). HT-1080 IDH1 knockdown viability, ATP luminescence, 48 h. hit rate 2% among 360,000. Potency, µM (highest dose often 46.1 µM), for inactives: at the highest dose activity, negative = toxicity, usual class: cytotoxic. AID 686971;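 further: potency means the concentration at half of the fitted maximal effect; 0% = DMSO wells and -100% = cell-free medium wells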
#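 After a 2 h attachment period, IDH1KD HT-1080 cells took pin-transferred compound for 48 h at 37 °C; ATP-based luminescence after 10 min room-temperature reagent incubation reported viability.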
# TDP1 cell noCPT: qHTS for Inhibitors of human tyrosyl-DNA phosphodiesterase 1 (TDP1): qHTS in cells in absence of CPT; DT40 Tdp1-/- hTDP1 cells, no CPT, ATP luminescence, 48 h; Potency, µM (titrated, usually from 46.2 µM), for inactives: top-dose activity change, negative = growth inhibition, hits mostly inhibitors; hit rate 15% among 420,000; further: potency means the concentration at half of the fitted maximal effect; nearly all actives have a fitted effect of over 55% in size
#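 Stably hTDP1-transfected Tdp1-null chicken DT40 cells were treated with library compounds minus camptothecin and grown for at least 48 hr at 37 °C, after which cellular ATP was quantified by luminescence.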
# IL1B secr inh: blocks inflammasome-driven IL-1 beta release; THP-1 LPS/ATP IL-1B secretion, AlphaLISA, 16 h; stronger effect = lower value; activity change, % at 57.5 µM; hit rate 4.7% among 360,000; AID 743279; in the data active means activity change below about -50%; inconclusive means mostly about -30% to -49%
#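 Secreted IL-1B measured by AlphaLISA bead assay after 16 h compound exposure of THP-1 cells; compounds (final up to 57.5 uM) added 1 h before LPS (250 ng/mL) and ATP (1.25 mM) stimulation; lower signal means less secretion.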
# DT40 TDP1 CPT: DT40-hTDP1 cell growth loss with CPT. Potency, µM (highest dose often 46.2 µM), without a hit: at the top dose activity change, negative = growth inhibition, actives largely listed as inhibitors. hit rate 12% among 420,000. chicken DT40 Tdp1-/-;hTDP1 cells + 20 nM CPT, ATP luminescence, 48 h; further: potency means the concentration at half of the fitted maximal effect; nearly all actives have a fitted effect of over 55% in size
#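 Cell growth measured by CellTiter-Glo luminescence after a minimum 48 h, 37 C compound exposure with 20 nM CPT in Tdp1-knockout DT40 cells stably expressing hTDP1, seeded 400/well; qHTS titration format.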
# HT1080-NT tox: kills 2HG-producing HT-1080-NT fibrosarcoma cells; HT-1080-NT fibrosarcoma viability, CellTiter-Glo ATP luminescence, 48 h; Potency, µM (top dose mostly 46.1 µM), without a hit: top-dose activity, negative = less viability, usual class: cytotoxic; hit rate 1.6% among 360,000; AID 686970;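 further: NT is the 2HG producing partner of a matched IDH1 knockdown line; potency means the concentration at half of the fitted maximal effect; 0% = DMSO-treated cells and -100% = media-only wells without cells; nearly all actives have a fitted effect of over 55% in size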
#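 Compounds were tested in concentration-response format on HT-1080-NT cells for 48 hours at 37 degrees C. Cell viability came from CellTiter-Glo luminescence; curves were classified by r2, response magnitude and activity.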
# uPA surface inh: inhibitors of cell surface uPA generation; cell surface uPA generation assay, qHTS; Potency, µM (titrated, usually from 38.3 µM), without a hit: at the highest dose activity change, negative = inhibition, hits mostly inhibitors; hit rate 0.31% among 330,000; AID 540303; active means well fitted inhibition curve with a large enough effect; inconclusive means small, poorly fitted or top-dose-only effect; inactive means no such curve, though single readings can be large or run the other way; tested in mouse RAW 264.7 cells; further: potency means the concentration at half of the fitted maximal effect; nearly all actives have a fitted effect of over 55% in size
# An asterisk follows results filed as active; ? = inconclusive; / = no result shown; [ ] = remark or other dose. Unless noted, the call rests on the fitted dose curve; in most records, active means well fitted curve in the direction sought with a large enough effect; inconclusive means small, poorly fitted or top-dose-only effect, or another doubt; inactive means no such curve, though single readings can be large; an effect the other way counts as inactive or inconclusive. Unless noted, on the % scale 0 is the no-effect control and ±100 the full control effect.
SMILES,HT1080 IDH1KD tx,TDP1 cell noCPT,IL1B secr inh,DT40 TDP1 CPT,HT1080-NT tox,uPA surface inh
C(#CCN1CCCCC1)CN1CCCCC1,6%,11%,16,14%,?,/
O=C1CN=C(c2ccccc2)c2cc(Br)ccc2N1,-5%,?,16,11%,0%,-7%
CCCCCCCn1c(=O)c(C(=O)Nc2cnccn2)c(O)c2ccccc21,?,0.58µM*,/,0.82µM*,-28%,-3%
CC(=NCCC1=CCCCC1)c1c(O)n(C)c(=O)n(C)c1=O,-2%,23µM*,27,10µM*,6%,-3%
CC(=O)OC(C)(C)/C=C/C(=O)[C@](C)(O)C1[C@H](O)C[C@@]2(C)C3CC=C4C(C[C@H](O)C(=O)C4(C)C)[C@]3(C)C(=O)C[C@]12C (stereo not given in full),0.033µM*,0.021µM*,-106*,0.0082µM*,?,-15%
ClCCN(CCCl)/C(=C\c1ccccc1)c1ccnc2ccccc12,/,3.5µM*,/,5.6µM*,/,/
[Cl][In]([Cl])[Cl],/,-9%[92.5 µM],/,?,/,/
c1csc(CN2CCC3(CCNCC3)CC2)n1,/,10%,/,6%,/,/
O=C(O)CCC(=O)NCCC1=c2ccccc2=N/C1=C\c1c(O)n(Cc2ccc(F)cc2)c(=S)[nH]c1=O,0%,0%,-4,49%,-3%,-2%
CCN(C(=O)COC(=O)Cc1ccccc1)c1c(N)n(Cc2ccccc2)c(=O)[nH]c1=O,4%,1%,2,13%,5%,3%
COc1cccc(Oc2c(C)oc3cc(OC(=O)N(C)C)ccc3c2=O)c1,-4%,-15%,-3,?,-6%[9.24 µM],/
O=C(Nc1ccc2nc(SCC(=O)N3CCOCC3)sc2c1)c1ccc(Cl)cc1,/,7.3µM*,/,?,/,/
CC12C=CC(=O)C=C1CCC1C2C(O)CC2(C)C1CCC2(C)O (stereo not given),7%,12%,0,21%,4%,9%
COC(=O)C1=C(c2c(C)noc2C)C[C@@H]2CC[C@H]1N2C(=O)NCC1CC1,10%,2%,14,3%,18%,1%
Cc1ccc(-n2cc(CNC(C)Cc3cnccn3)c(-c3cccc(C)c3)n2)cc1 (stereo not given),?,12µM*,-76*,13µM*,?,-2%
CC(CC(C)(C)N1CC1)=NNC(=O)Nc1cccc2ccccc12,0%,2.9µM*,-17,3.7µM*,7%,-1%
CC(Cc1cnccn1)NCc1c(C(=O)N2CCCCCCC2)nc2ccc(Cl)cn12 (stereo not given),20%,3%,-15,4%,6%,-8%
Cc1cccc(OCC(=O)N2CCN(Cc3cccnc3)CC2)c1,-6%,-27%,-13,-9%,-7%,3%
CC1COC2=C1C(=O)C(=O)c1c2ccc2c1CCCC2(C)C (stereo not given),/,13µM*,/,?,/,/
C[C@@H]1O[C@@H](O[C@@H]2C=C3CC[C@@H]4[C@@H](CC[C@]5(C)[C@H](c6ccc(=O)oc6)CC[C@@]45O)[C@@]3(C)CC2)[C@H](O)[C@H](O)[C@H]1O,/,?,/,0.28µM*,/,/
CC(C)(C)C(=O)N1Cc2cc(N3CCCCC3)ccc2-n2nncc2C1,5%,?,-5,?,9%,/
CCC(CO)NC(=O)C1C=C2c3cccc4[nH]cc(c34)CC2N(C)C1 (stereo not given),-7%,-14%,-8,-7%,12%,0%
CCOC(=O)c1cccc(C2=C(CNC(=O)c3ocnc3C)[C@H]3CC[C@@H](C2)N3Cc2ccccc2)c1,-9%,?,33,-8%,0%,/
Cn1c(O)c(Cc2cccc(Cl)c2Cl)c(=O)n(C)c1=O,7%,11%,10,-7%,5%,-15%
C[C@H]1CCC/C=C/C2C[C@H](O)CC2[C@H](O)/C=C/C(=O)O1 (stereo not given in full),0.029µM*,0.18µM*,-64*,0.23µM*,0.037µM*,0.32µM*
SMILES,HT1080 IDH1KD tx,TDP1 cell noCPT,IL1B secr inh,DT40 TDP1 CPT,HT1080-NT tox,uPA surface inh
COc1cc(C(=O)OC2C[C@H]3CC[C@@H](C2)N3)ccc1O (stereo not given in full),-3%,-21%,-19,-5%,-3%,17%
CCC(COC(=O)NC)NC(=O)Oc1cccc(C)c1 (stereo not given),17%,-3%,12,2%,23%,4%
Cc1ccc2c(c1)C1CN(C)CCC1N2C(=O)Nc1cccc(C(F)(F)F)c1 (stereo not given),?,?,-4,21µM*,?,-3%
NC(Cc1ccccc1)c1nc(-c2ccccc2)no1 (stereo not given),14%,3%,25,-12%,1%,-2%
Cc1cccc(OP(N)(=O)Oc2cccc(C)c2C)c1C,-4%,?,13,?,-16%,?
COc1ccc(C(=O)Oc2cccc3cccnc23)cc1S(=O)(=O)N1CCOCC1,?,3.3µM*,-2,?,-11%,-1%
O=C1CC(c2c(F)cccc2Cl)c2c(c3ccccc3oc2=O)O1 (stereo not given),/,2%,/,1%,/,/
CC1CC(C)(O)CC(C(O)CC2CC(=O)NC(=O)C2)C1=O (stereo not given),0.16µM*,0.18µM*,-101*,0.18µM*,?,-10%
COc1ccc(-c2cc(C(F)(F)F)n3nc(C(=O)N4CCC5(CC4)OCCO5)cc3n2)cc1OC,-8%,21µM*,-8,-23%,-6%,-3%
CC12CC(=O)C3C(CCC4CC=CCC43C)C1CCC2=O (stereo not given),9%,?,2,13%,13%,7%
Cc1ccc([C@@H]2CC(=O)[C@@H]3CN(S(=O)(=O)c4ccccc4C)[C@H](c4ccc(Cl)cc4)C[C@@H]3N2S(=O)(=O)c2ccc(C)cc2)cc1,-1%,26µM*,49,?,3%,/
COC(=O)C1=CO[C@@H](C)[C@H]2CN3CC[C@]4(C(=O)Nc5ccccc54)[C@@H]3C[C@H]12,2%,5%,-14,8%,9%,11%
CN1CCN(c2ccc(N)cc2Cl)CC1,-18%,?,?,?,-6%,2%
Cc1cc(O)c2c(c1)C(=O)c1cc(O)cc(O)c1C2=O,-22%,21µM*,-13,18µM*,-30%,0%
CC(=O)OC1CC(OC2C(O)CC(OC3C(O)CC(OC4CCC5(C)C(CCC6C5CC(O)C5(C)C(C7=CC(=O)OC7)CCC65O)C4)OC3C)OC2C)OC(C)C1OC1OC(CO)C(O)C(O)C1O (stereo not given),0.21µM*,0.65µM*,-66*,1.3µM*,0.37µM*,0%
Cc1ccc2c(c1)[C@@H]1CN(C)CC[C@@H]1N2C(=O)Nc1cccc(C(F)(F)F)c1,?,11µM*,-25,11µM*,13µM*,/
Cc1ccc2cc(C=C(C#N)C#N)c(Cl)nc2c1,-12%,2.9µM*,-96*,2.1µM*,-1%,-10%
CCCCC[C@H]1CCCCC[C@H](O)C[C@@H](O)[C@H](O)/C=C/C(=O)O1,-23%,?,?,?,-27%,/
